Source: PubChem BioAssay (NCATS)
Inconclusive results are not listed. Active and inactive are the calls of the source. Unless noted, calls follow the shape of the full dose curve.

Key:
[1] = molecular target: Peroxisome proliferator-activated receptor delta (Homo sapiens) (UniProt Q03181); assay: qHTS assay for small molecule agonists of peroxisome proliferator-activated receptor delta signaling (AID 588534);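 also: 0% = DMSO basal wells and 100% = positive control agonist at 10 µM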
How it was run: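 Cell-based beta-lactamase reporter assay run in agonist mode: cells seeded and incubated 5 hrs at 37 C, compounds added and incubated 18 hrs at 37 C. CCF4 dye fluorescence read after 2 hrs at RT; EC50 and efficacy from Hill fits.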

[2] = qHTS assay for small molecule antagonists of peroxisome proliferator-activated receptor delta signaling (AID 588535; active = well fitted inhibition curve with a large enough effect in the signal ratio, with a control signal flat, not every such curve was filed as active; the % refers to the signal ratio;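 as to max response: cells co-treated with a PPAR-delta agonist as stimulator during compound exposure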); conditions: HEK293T PPARd-UAS-bla, beta-lactamase FRET ratio, 18 h; 460 nm channel
How it was run: (§1)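 Cells were seeded at 4000 per well in assay medium containing 2% charcoal/dextran FBS and held 5 hrs at 37 C. Compounds were then added for 18 hrs. CCF4 substrate was applied for 2 hrs at room temperature before fluorescence reading.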

[3] = molecular target: Peroxisome proliferator-activated receptor delta (Homo sapiens) (UniProt Q03181); assay: as above
How it was run: as §1

[4] = molecular target: Peroxisome proliferator-activated receptor gamma (Homo sapiens) (UniProt P37231); assay: qHTS assay for small molecule agonists of peroxisome proliferator-activated receptor gamma signaling (AID 588536; active = well fitted curve in the direction sought with a large enough effect in the signal ratio, with a control signal flat, not every such curve was filed as active; the % refers to the signal ratio;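 also: 0% = DMSO basal wells and 100% = rosiglitazone at 2 µM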)
How it was run: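 HEK293 UAS-bla reporter line, 1% charcoal/dextran FBS; titration, 16 h, 37 C; CCF4 loading 2 h RT; fluorescence 460/530 nm. Normalized to rosiglitazone 2 uM = 100%, DMSO = 0%.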

[5] = molecular target: Peroxisome proliferator-activated receptor gamma (Homo sapiens) (UniProt P37231); assay: qHTS assay for small molecule antagonists of peroxisome proliferator-activated receptor gamma signaling (AID 588537; active = well fitted inhibition curve with a large enough effect in the signal ratio, with a control signal flat, not every such curve was filed as active; the % refers to the signal ratio;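 also: reporter cells co-stimulated with 50 nM rosiglitazone agonist during compound treatment; % of control where 0% means no effect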)
How it was run: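 Step one: plate 3000 HEK293 UAS-bla cells per well in medium with 1% stripped serum and hold 6-6.5 h at 37 C. Step two: add compound and 50 nM agonist for 16 h. Step three: CCF4 loading, fluorescence read.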

[6] = molecular target: Vitamin D3 receptor (Homo sapiens) (UniProt P11473); assay: qHTS assay for small molecule antagonists of vitamin D receptor signaling (AID 588541);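 also: receptor activated by calcitriol during compound treatment; % is scaled to controls: 0 for no effect and ±100 for the full control effect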
How it was run: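 VDR-UAS-bla HEK293T cells in 2% charcoal-stripped FBS were stimulated with 1-alpha,25-dihydroxyvitamin D3 (3 nM final) plus compound for 16 h at 37 C. The beta-lactamase CCF4 readout was normalized to 50 nM agonist and DMSO, and Hill fits gave IC50.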

[7] = molecular target: Vitamin D3 receptor (Homo sapiens) (UniProt P11473); assay: qHTS assay for small molecule agonists of vitamin D receptor signaling (AID 588543);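 also: 0% = DMSO basal and 100% = reference agonist control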
How it was run: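 Reporter cells (HEK293T, VDR-UAS-bla) were seeded in medium with 2% charcoal-stripped serum and incubated 5 h, then compounds in concentration series were added for 16 h at 37 °C. Stimulation was scaled between DMSO basal and 50 nM 1α,25-dihydroxyvitamin D3.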

[8] = qHTS assay for small molecule agonists of retinoid X receptor alpha signaling (AID 588544); conditions: HEK293T RXRa-UAS-bla, beta-lactamase reporter, 18 h; 530 nm emission;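 as to activation: 0% = DMSO basal wells and 100% = reference agonist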
[9] = molecular target: Retinoic acid receptor RXR-alpha (Homo sapiens) (UniProt P19793); assay: as above
[10] = qHTS assay for small molecule antagonists of retinoid X receptor alpha signaling (AID 588546; active = well fitted inhibition curve with a large enough effect in the signal ratio, with a control signal flat, not every such curve was filed as active; the % refers to the signal ratio;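 also: cells stimulated with 9-cis-retinoic acid as agonist; % is scaled to controls: 0 for no effect and ±100 for the full control effect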); conditions: HEK293T RXRa-UAS-bla, beta-lactamase ratio, antagonist mode; measured here: W530 green channel, cytotoxicity proxy
How it was run: (§2)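 Beta-lactamase reporter inhibition, read as CCF4 fluorescence ratio (ex 405, em 460/530 nm) after 2 h at RT. HEK293T UAS-bla cells, 2500/well, were stimulated with 9-cis-RA at 500 or 100 nM final alongside test compound for 18 h at 37 C.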

[11] = molecular target: Retinoic acid receptor RXR-alpha (Homo sapiens) (UniProt P19793); assay: as above; conditions: HEK293T RXRa-UAS-bla, beta-lactamase ratio, antagonist mode
How it was run: as §2

[12] = molecular target: Thyroid hormone receptor beta (Homo sapiens) (UniProt P10828); assay: qHTS assay for small molecule antagonists of thyroid hormone receptor beta signaling (AID 588547; active = well fitted inhibition curve with a large enough effect in the signal ratio, with a control signal flat, not every such curve was filed as active; the % refers to the signal ratio;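 also: cells stimulated with 0.4 nM T3 agonist during compound exposure; % is scaled to controls: 0 for no effect and ±100 for the full control effect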); conditions: TR-UAS-bla HEK293, beta-lactamase ratio, antagonist mode, 18 h
How it was run: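 TR-UAS-bla GripTite HEK293 cells in 2% charcoal/dextran FBS medium; compounds 0.59 nM to 92 uM with T3 at 0.4nM final, 18 h at 37 C. Beta-lactamase read by CCF4 fluorescence (460/530 nm); Hill fits gave IC50 and efficacy.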

[13] = qHTS assay for small molecule activators of the nuclear factor-kappa B (NF-kB) signaling pathway (AID 651749; active = well fitted activation curve with a large enough effect in the signal ratio; the % refers to the signal ratio; also: % of control where 0% means no effect); conditions: NF-kB-bla ME-180 cells, beta-lactamase FRET ratio, 16 h; activation: stronger effect = higher value
How it was run: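 Incubation lasted 16 hr at 37C in 5% CO2 after 23 nL compound addition to ME-180 NF-kB-bla cells. Activation appears as beta-lactamase-mediated FRET loss.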

[14] = qHTS assay for environmental chemicals that activate the Aryl hydrocarbon Receptor (AhR) signaling pathway (AID 651777; active = well fitted curve in the direction sought with a large enough effect; an effect the other way counts as inactive or inconclusive; also: nearly all actives have a fitted effect of over 15% in size; also: potency is read from the fitted curve at half-maximal effect; as to activation: % of control where 0% means no effect); conditions: 1A2-DRE human hepatoma cells, luciferase, 24 h; activation: stronger effect = higher value
How it was run: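 Luminescence read-out: One-Glo added for 30 min at RT after 24 hr compound treatment (37 C, 5% CO2) of human hepatoma cells expressing a DRE/CYP1A2 promoter–luciferase reporter; increased signal indicates AhR activation.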

[15] = molecular target: Peroxisome proliferator-activated receptor alpha (Homo sapiens) (UniProt Q07869); assay: qHTS assay for small molecule agonists of the peroxisome proliferator-activated receptor alpha (PPARalpha) signaling pathway (AID 651778; active = well fitted curve in the direction sought with a large enough effect; an effect the other way counts as inactive or inconclusive; also: % of control where 0% means no effect); conditions: PathHunter PPARalpha complementation, chemiluminescence, 6 h; max response: stronger effect = higher value
How it was run: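 Enzyme-fragment complementation assay in which ligand-bound PPARalpha translocates and forms an active enzyme that generates chemiluminescence. Cells were plated overnight, exposed to compound for 6 hr at 37 C, and then given detection reagent for 60 min at room temperature.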

[16] = qHTS assay for small molecule agonists of the antioxidant response element (ARE) signaling pathway measured by Nrf2-dependant transcriptional activity (AID 720636; active = well fitted curve in the direction sought with a large enough effect in the repeat runs; an effect the other way counts as inactive or inconclusive;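 also: HepG2 cells with an ARE-driven luciferase reporter; % of control where 0% means no effect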)
How it was run: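 HepG2 ARE-luc reporter line, 1% dialyzed FBS; 6 hr attachment at 37 C, compound pinned in, 16 hr at 37 C/5% CO2; ONE-Glo, 30 min RT, luminescence read.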

[17] = qHTS assay for small molecule agonists of the antioxidant response element (ARE) signaling pathway measured by Nrf2-dependant transcriptional activity - cell viability counter screen (AID 720653; active = well fitted curve in the direction sought with a large enough effect in the repeat runs; an effect the other way counts as inactive or inconclusive; also: % is scaled to controls: 0 for no effect and ±100 for the full control effect); conditions: ARE-bla HepG2 viability, CellTiter-Glo ATP luminescence, 16 h; max response: stronger effect = lower value
How it was run: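 ARE-bla HepG2 cells treated with compounds for 16 h at 37C; this counter screen measures viability as intracellular ATP by CellTiter-Glo luminescence after 30 min at room temperature.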

[18] = qHTS assay for cell viability of HEK293 cells (AID 743288; active = well fitted curve in the direction sought with a large enough effect; an effect the other way counts as inactive or inconclusive; also: % is scaled to controls: 0 for no effect and ±100 for the full control effect; nearly all actives have a fitted effect of over 50% in size); conditions: ATP luminescence (CellTiter-Glo), 18 h; max response: stronger effect = lower value
How it was run: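 HEK293 parental, 2,000 cells/well; ≥5 h pre-incubation 37 C; pintool compound addition; 18 h, 37 C; CellTiter-Glo 30 min RT; luminescence read.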

[19] = qHTS assay for cell viability of the p53RE-bla HCT-116 cell line (AID 743292; active = well fitted curve in the direction sought with a large enough effect; an effect the other way counts as inactive or inconclusive; also: nearly all actives have a fitted effect of over 55% in size; also: potency is read from the fitted curve at half-maximal effect)
How it was run: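 Luminescent ATP quantitation (CellTiter-Glo) served as the viability read-out; reagent was added after 16 h compound exposure at 37 C and read after 30 min at room temperature. Cells: p53RE-bla HCT-116, 4,000 per well.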

[20] = molecular target: Nuclear receptor subfamily 1 group I member 2 (Rattus norvegicus) (UniProt Q9R1A7); assay: qHTS assay for small molecule activators of the rat pregnane X receptor (rPXR) signaling pathway (AID 651751; call rule not given here; also: 0% is about no effect); conditions: rPXR reporter cells, luciferase (One-Glo), 24 h
[21] = qHTS assay for small molecule activators of the human pregnane X receptor (PXR) signaling pathway (AID 720659; call rule not given here; also: 0% is about no effect)
[22] = molecular target: Cytochrome P450 3A4 (Homo sapiens) (UniProt P08684); assay: qHTS Assay for Activators of Cytochrome P450 3A4 (AID 885; active = well fitted curve in the direction sought with a large enough effect; an effect the other way counts as inactive or inconclusive; also: nearly all actives have a fitted effect of over 65% in size)
How it was run: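 Quantitative HTS format: compounds preincubated with 20nM human CYP3A4 and Luciferin-PPXE substrate at KM, reaction started by NADPH regeneration, stopped after 60 min, luciferase luminescence read 20 min later.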

[23] = qHTS assay for small molecule agonists of the antioxidant response element (ARE) signaling pathway (AID 651741; active = well fitted activation curve with a large enough effect in the signal ratio; the % refers to the signal ratio; also: potency is read from the fitted curve at half-maximal effect; as to activation: % of control where 0% means no effect)
How it was run: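 HepG2 ARE-bla cells plated at 2,000 cells/well and incubated 5 h at 37 C/5% CO2 received 23 nL compound in DMSO. After 16 h at 37 C, LiveBLAzer B/G FRET substrate was applied for 2 h at room temperature and fluorescence read.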

[24] = S16 Schwann cell PMP22 intronic element beta-lactamase assay (AID 624044); conditions: S16 rat Schwann cells, PMP22 element beta-lactamase FRET, 24 h; ratio activity, negative = inhibition: at 38.3 µM (top of the series);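 also: 0% = DMSO and -100% = potassium clavulanate positive control; nearly all actives have a fitted effect of over 15% in size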
How it was run: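 Rat S16 Schwann cells with beta-Lac driven by a PMP22 intronic element, compound-treated 24 h at 37 °C. LiveBLAzer FRET B/G read: 460 nm normalized to potassium clavulanate vs DMSO; 535 nm FRET as viability; concentration-effect curves classified.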

[25] = molecular target: Voltage-gated inwardly rectifying potassium channel KCNH2 (Homo sapiens) (UniProt Q12809); assay: qHTS Assay for Small Molecule Inhibitors of the Human hERG Channel Activity (AID 588834; active = well fitted curve in the direction sought with a large enough effect; an effect the other way counts as inactive or inconclusive;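 also: potency is read from the fitted curve at half-maximal effect; lower thallium flux fluorescence means stronger hERG block; nearly all actives have a fitted effect of over 50% in size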)
How it was run: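 hERG-BacMam U2OS, 2000 cells/well; 0.7X FluxOR loading 1 hr RT dark; cpd ~10 min 37 °C; stim buffer; FDSS fluorescence 2 min @ 1 s; AC50 Hill fit.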

[26] = molecular target: Thyroid hormone receptor beta (Homo sapiens) (UniProt P10828); assay: qHTS assay for small molecule agonists of thyroid hormone receptor beta signaling (AID 588545);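 also: 0% = DMSO only and 100% = 10 nM T3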
How it was run: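 Compounds were tested as agonists in TR-UAS-bla-GripTite HEK 293 cells. After 18 hrs at 37 C, CCF4 substrate was added and fluorescence read after 2 hrs at room temperature.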

[27] = qHTS assay for small molecule activators of the p53 signaling pathway (AID 651743; active = well fitted activation curve with a large enough effect in the signal ratio, not every such curve was filed as active; the % refers to the signal ratio; also: % of control where 0% means no effect); conditions: HCT-116 p53RE-bla, beta-lactamase FRET ratio, 16 h; activation: stronger effect = higher value
How it was run: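 HCT-116 p53RE-bla, 4,000 cells/well; 5 h settle; cpd/DMSO 16 h, 37 C; LiveBLAzer B/G 2 h RT; fluorescence intensity.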

Sequence of Peroxisome proliferator-activated receptor alpha (Homo sapiens) (Q07869 whole entry, looked up, the tested form may be a part): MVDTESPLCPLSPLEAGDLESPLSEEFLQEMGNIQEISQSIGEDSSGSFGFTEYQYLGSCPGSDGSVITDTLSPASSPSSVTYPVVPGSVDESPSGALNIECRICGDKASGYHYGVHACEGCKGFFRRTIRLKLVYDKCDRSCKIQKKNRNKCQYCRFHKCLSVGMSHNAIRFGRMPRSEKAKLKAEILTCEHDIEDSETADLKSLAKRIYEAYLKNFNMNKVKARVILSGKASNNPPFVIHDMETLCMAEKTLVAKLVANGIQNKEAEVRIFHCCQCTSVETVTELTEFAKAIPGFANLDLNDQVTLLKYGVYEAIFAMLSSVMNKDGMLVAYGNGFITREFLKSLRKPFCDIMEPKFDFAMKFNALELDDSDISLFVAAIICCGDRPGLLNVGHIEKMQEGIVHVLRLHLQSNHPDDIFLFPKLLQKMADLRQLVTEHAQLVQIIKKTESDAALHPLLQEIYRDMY
Sequence of Vitamin D3 receptor (Homo sapiens) (P11473 whole entry, looked up): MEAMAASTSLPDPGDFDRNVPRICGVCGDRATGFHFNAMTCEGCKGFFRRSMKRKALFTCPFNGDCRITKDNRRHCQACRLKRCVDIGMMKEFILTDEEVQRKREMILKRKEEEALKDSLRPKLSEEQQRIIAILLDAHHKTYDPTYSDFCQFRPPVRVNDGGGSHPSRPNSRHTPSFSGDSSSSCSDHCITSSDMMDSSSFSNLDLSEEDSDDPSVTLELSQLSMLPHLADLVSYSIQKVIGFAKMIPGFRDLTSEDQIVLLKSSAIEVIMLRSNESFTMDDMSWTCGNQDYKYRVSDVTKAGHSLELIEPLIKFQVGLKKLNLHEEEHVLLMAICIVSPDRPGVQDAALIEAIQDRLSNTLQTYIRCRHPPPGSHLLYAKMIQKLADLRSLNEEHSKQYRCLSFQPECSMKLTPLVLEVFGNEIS
Sequence of Nuclear receptor subfamily 1 group I member 2 (Rattus norvegicus) (Q9R1A7 whole entry, looked up): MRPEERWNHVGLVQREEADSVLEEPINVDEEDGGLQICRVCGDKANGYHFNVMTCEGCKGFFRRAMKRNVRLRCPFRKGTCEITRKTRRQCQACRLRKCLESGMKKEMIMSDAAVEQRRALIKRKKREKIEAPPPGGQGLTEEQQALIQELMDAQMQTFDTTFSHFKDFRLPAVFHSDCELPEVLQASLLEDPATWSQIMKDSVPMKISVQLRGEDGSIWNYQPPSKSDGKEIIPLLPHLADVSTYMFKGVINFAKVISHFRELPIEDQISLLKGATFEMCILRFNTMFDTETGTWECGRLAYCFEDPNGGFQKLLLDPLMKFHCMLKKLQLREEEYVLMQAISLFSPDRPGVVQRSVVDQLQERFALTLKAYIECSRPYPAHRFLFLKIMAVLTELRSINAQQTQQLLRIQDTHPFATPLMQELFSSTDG
Sequence of Peroxisome proliferator-activated receptor delta (Homo sapiens) (Q03181 whole entry, looked up): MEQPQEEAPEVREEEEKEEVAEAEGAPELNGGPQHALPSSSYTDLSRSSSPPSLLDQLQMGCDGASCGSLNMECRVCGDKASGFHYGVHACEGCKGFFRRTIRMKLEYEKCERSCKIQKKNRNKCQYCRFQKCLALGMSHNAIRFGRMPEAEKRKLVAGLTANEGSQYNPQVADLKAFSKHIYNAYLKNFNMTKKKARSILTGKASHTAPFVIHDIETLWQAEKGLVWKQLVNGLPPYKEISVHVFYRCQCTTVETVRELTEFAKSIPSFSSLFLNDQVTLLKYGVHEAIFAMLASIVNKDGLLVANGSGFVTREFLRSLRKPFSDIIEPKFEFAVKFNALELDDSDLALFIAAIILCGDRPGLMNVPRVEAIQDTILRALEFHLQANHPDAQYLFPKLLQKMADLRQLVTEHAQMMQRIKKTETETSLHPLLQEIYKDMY
Sequence of Peroxisome proliferator-activated receptor gamma (Homo sapiens) (P37231 whole entry, looked up): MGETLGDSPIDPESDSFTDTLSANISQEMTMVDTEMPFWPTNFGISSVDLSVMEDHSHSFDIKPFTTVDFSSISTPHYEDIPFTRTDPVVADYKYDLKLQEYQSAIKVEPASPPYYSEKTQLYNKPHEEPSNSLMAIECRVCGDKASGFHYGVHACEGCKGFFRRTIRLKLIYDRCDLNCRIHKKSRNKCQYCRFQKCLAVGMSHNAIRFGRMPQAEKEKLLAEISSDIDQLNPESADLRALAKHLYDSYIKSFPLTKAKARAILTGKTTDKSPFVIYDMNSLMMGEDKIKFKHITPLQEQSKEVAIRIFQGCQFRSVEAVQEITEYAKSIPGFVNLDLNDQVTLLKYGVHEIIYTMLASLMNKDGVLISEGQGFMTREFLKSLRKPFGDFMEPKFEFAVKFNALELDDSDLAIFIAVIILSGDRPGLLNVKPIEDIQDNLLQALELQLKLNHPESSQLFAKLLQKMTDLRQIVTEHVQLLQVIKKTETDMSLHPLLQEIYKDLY
Sequence of Thyroid hormone receptor beta (Homo sapiens) (P10828 whole entry, looked up): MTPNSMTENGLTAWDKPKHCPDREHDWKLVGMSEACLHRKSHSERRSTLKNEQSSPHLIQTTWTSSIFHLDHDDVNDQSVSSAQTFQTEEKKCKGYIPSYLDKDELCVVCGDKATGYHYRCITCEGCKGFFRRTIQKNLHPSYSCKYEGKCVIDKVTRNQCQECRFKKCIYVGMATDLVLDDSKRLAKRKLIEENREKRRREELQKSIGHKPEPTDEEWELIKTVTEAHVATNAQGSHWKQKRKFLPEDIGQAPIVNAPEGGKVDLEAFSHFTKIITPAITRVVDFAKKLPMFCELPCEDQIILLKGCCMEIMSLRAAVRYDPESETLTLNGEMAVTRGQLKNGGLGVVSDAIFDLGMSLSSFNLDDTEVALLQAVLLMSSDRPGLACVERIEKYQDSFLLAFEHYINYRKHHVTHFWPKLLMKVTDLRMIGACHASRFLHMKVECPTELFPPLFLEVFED
Sequence of Retinoic acid receptor RXR-alpha (Homo sapiens) (P19793 whole entry, looked up): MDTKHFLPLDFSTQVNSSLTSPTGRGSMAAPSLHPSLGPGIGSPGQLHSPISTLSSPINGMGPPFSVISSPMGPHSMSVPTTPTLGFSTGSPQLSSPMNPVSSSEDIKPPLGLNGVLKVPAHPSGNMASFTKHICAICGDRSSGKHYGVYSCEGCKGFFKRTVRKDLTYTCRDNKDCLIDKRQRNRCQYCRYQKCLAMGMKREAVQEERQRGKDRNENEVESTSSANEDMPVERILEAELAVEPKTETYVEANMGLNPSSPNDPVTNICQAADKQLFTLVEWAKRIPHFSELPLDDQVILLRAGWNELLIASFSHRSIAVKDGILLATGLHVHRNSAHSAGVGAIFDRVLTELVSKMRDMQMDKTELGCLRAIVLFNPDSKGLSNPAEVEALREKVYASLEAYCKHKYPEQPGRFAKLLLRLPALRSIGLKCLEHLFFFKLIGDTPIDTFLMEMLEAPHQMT
Sequence of Cytochrome P450 3A4 (Homo sapiens) (P08684 whole entry, looked up): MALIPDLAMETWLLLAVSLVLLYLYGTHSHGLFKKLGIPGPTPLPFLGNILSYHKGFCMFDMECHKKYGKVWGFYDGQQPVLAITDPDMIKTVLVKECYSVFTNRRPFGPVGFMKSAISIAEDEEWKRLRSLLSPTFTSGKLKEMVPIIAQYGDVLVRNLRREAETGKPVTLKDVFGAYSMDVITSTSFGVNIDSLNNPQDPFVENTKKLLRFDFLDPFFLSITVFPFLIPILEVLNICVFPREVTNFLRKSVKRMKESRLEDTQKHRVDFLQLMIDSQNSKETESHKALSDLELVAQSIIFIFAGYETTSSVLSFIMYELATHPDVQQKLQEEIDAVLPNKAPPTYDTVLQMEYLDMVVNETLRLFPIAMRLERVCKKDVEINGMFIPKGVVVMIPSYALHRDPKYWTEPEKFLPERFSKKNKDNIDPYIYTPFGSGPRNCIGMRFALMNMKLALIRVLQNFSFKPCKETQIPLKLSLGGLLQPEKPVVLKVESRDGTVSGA
Sequence of Voltage-gated inwardly rectifying potassium channel KCNH2 (Homo sapiens) (Q12809 whole entry, looked up): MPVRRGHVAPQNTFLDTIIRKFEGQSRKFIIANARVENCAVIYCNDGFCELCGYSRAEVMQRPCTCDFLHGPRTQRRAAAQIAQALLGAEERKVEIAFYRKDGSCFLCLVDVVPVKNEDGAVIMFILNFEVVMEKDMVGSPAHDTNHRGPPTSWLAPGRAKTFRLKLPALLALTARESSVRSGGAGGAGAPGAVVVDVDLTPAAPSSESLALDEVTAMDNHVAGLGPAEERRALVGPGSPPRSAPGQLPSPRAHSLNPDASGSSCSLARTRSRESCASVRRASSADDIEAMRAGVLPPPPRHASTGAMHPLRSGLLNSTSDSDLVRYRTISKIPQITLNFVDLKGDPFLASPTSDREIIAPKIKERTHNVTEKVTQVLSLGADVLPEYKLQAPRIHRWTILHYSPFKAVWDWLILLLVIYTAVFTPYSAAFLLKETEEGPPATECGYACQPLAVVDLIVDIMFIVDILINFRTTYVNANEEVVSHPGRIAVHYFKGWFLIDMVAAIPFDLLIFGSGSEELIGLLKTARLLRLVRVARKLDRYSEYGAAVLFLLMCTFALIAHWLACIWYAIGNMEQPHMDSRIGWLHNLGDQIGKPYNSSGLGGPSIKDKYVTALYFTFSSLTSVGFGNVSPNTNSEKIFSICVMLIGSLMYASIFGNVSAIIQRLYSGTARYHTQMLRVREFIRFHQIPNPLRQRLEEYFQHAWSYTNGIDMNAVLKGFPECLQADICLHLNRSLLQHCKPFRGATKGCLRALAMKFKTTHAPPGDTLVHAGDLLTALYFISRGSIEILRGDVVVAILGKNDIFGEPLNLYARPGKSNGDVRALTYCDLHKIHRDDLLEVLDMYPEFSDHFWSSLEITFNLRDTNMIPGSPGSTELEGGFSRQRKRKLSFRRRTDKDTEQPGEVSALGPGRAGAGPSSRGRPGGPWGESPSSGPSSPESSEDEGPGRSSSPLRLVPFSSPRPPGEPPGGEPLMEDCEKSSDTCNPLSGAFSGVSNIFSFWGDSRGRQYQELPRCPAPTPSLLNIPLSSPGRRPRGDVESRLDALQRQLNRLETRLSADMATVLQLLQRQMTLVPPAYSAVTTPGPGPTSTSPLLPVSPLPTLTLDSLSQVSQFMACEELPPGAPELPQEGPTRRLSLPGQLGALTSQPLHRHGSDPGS

[CH3][Sn]([CH3])([Cl])[Cl]
-2.31%: max response [10]
-7.56%: max response [8]
1.89%: max response [2]
inactive: outcome [1] | Potency [3] | Potency [4] | Potency [5] | Potency [6] | outcome [7] | Potency [9] | max response [11] -24.3% | activity change % (negative = inhibition) [12] 0.969% | activation [13] 0.645% | activation [14] -0.285% | max response [15] -1.2% | Potency [16] | max response [17] 3.28% | max response [18] -9.37% | Potency [19] | max response [20] -0.47% | outcome [21]

OC(CCl)CCl
inactive: outcome [1]

O=C(Nc1ccccc1)c1ccccc1O
inactive: outcome [1]
active: Potency [14] 44.7 µM

COc1ccc(C)cc1N
inactive: Potency [22] | outcome [1]

CO
inactive: outcome [1]
active: Potency [23] 42.2 µM

Cc1ccccc1
inactive: outcome [1] | Potency [24]

c1ccc2c(c1)Oc1ccccc1S2
inactive: outcome [1]
active: Potency [25] 28.2 µM

CCC(C)(CC)c1cc(NC(=O)c2c(OC)cccc2OC)on1
7.62%: max response [2]
inactive: outcome [1] | Potency [3] | Potency [4] | Potency [5] | Potency [6] | outcome [7] | Potency [9] | Potency [26] | max response [11] -17.5% | activity change % (negative = inhibition) [12] 0.364% | activation [13] -0.691% | activation [14] 0.26% | max response [15] -1.49% | Potency [16] | max response [17] 10.3% | max response [18] -25.2% | Potency [19]
5.81%: max response [10]
12.1%: max response [8]

ClC1=C(Cl)[C@]2(Cl)[C@H]3[C@H]([C@@H]4C=C[C@H]3C4)[C@]1(Cl)C2(Cl)Cl
inactive: Potency [6] | outcome [7] | activation [27] -0.297% | activation [14] 0.0639% | Potency [16] | max response [17] -24.6% | max response [20] 7.41%
active: Potency [23] 61.1 µM | Potency [19] 44.7 µM

C1=Cc2cccc3cccc1c23
-12.5%: max response [8]
-1.47%: max response [2]
inactive: outcome [1] | Potency [3] | Potency [4] | Potency [5] | Potency [6] | outcome [7] | Potency [9] | Potency [26] | activation [27] -6.25% | activation [13] 0.838% | activation [14] 0.26% | max response [15] 3.92% | Potency [16] | max response [17] -6.24% | max response [18] -13.5% | Potency [19] | max response [20] 3.17%

CC1=NNC(=O)N(/N=C/c2cccnc2)C1
-7.06%: max response [8]
inactive: outcome [1] | Potency [4] | Potency [5] | Potency [6] | outcome [7] | Potency [9] | max response [11] -13.2% | activity change % (negative = inhibition) [12] -22% | Potency [23] | activation [27] 3.81% | activation [13] 0.0556% | activation [14] -0.299% | max response [15] -0.256% | Potency [16] | max response [17] -9.52% | max response [18] -11.1% | Potency [19] | max response [20] -1.81% | outcome [21]
-9.27%: max response [10]

CC(C)[C@H](C(=O)O[C@H](C#N)c1cccc(Oc2ccccc2)c1)c1ccc(Cl)cc1
2%: max response [2]
inactive: outcome [1] | Potency [3] | Potency [4] | Potency [5] | Potency [9] | Potency [26] | activation [27] -0.0449% | activation [14] 0.849% | max response [15] 0.0129% | Potency [16] | max response [17] 6.41% | max response [18] -17.9% | Potency [19]
active: Potency [23] 61.1 µM
-3.66%: max response [8]
